Source: PubChem BioAssay (National Center for Advancing Translational Sciences (NCATS))
Hits are enriched below; roughly 3.8% of the tested compounds scored in any of these assays.
HT1080NT lethal: kills 2HG-producing HT-1080-NT fibrosarcoma cells; actives 1.6% (n = 360,000); AID 686970; Potency, µM (series often up to 46.1 µM), for inactives: at the top dose activity, negative = less viability, most hits filed as cytotoxic; HT-1080-NT fibrosarcoma viability, CellTiter-Glo ATP luminescence, 48 h;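 further: NT is the 2HG producing partner of a matched IDH1 knockdown line; 0% = DMSO-treated cells and -100% = media-only wells without cells; nearly all actives have a fitted effect of over 55% in size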
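Viability by CellTiter-Glo luminescence after 48 h compound exposure at 37C of HT-1080-NT cells (750/well, RPMI, 5% FBS). % activity scaled between DMSO wells and medium-only wells, then curve-fitted and categorized by curve class.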
HT1080 IDH1KD tx: toxicity to HT-1080 IDH1 knockdown cells (counter line); AID 686971; HT-1080 IDH1 knockdown viability, ATP luminescence, 48 h; Potency, µM (top dose mostly 46.1 µM), inactives show at the highest dose activity, negative = toxicity, hits mostly cytotoxic; actives 2% (n = 360,000);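 further: 0% = DMSO wells and -100% = cell-free medium wells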
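Knockdown cells (IDH1KD HT-1080) received compounds 2 h after plating at 750 cells/well and were kept 48 h at 37 °C in 5% FBS RPMI. A CellTiter-Glo luminescence read gave % activity for curve fitting.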
S2 tox: viability counter-screen for ATXN expression inhibitors. S2 cells (HEK-293 line with an ATXN2-luciferase reporter) viability, CellTiter-Fluor protease fluorescence, 24 h. Potency, µM (series often up to 56.7 µM), hits mostly cytotoxic. actives 0.49% (n = 400,000). AID 651635; further: nearly all actives have a fitted effect of over 40% in size
TGFb SMAD3 inh: inhibitors of TGF-b signaling. Potency, µM (doses to about 46.1 µM), for inactives: at the top dose activity, negative = inhibition, usual class: inhibitors. HepG2 CAGA-GFP TGF-b/SMAD3 reporter, GFP fluorescence, 18 h; TGF-beta stimulated, 500 pg/mL final. actives 1.2% (n = 410,000). AID 588855; further: on the % scale 0 is the no-effect control and ±100 the full control effect; nearly all actives have a fitted effect of over 65% in size
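Read-out: total well GFP (ex488/em500-530) summed from mean per-cell fluorescence. Cells: HEPG2 CAGA-GFP, 1% FBS DMEM, 18 h at 37 degrees C with 500 pg/mL final TGF-beta. Unstimulated wells served as the full-inhibition control; stimulated DMSO wells = 0%.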
ATXN2 expr inh: ATXN2 expression inhibition | AID 1745845 | Potency, µM (top dose mostly 57 µM), without a hit: top-dose activity change, negative = inhibition, actives largely listed as inhibitors | actives 0.72% (n = 360,000) | HEK-293 ATXN2-luciferase reporter, luminescence, 24 h; further: on the % scale 0 is the no-effect control and ±100 the full control effect; nearly all actives have a fitted effect of over 55% in size
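qHTS (up to 57 uM final) was run with 24 h compound exposure of reporter cells at 37 °C. Each well was multiplexed: SteadyGlo luminescence measured ATXN2-luciferase expression after a fluorogenic Gly-Phe-AFC viability readout (25 uM final).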
HepG2 viability: kills HepG2 cells in TGF-b inhibitor counter-screen; HepG2 CAGA-GFP viability, ATP luminescence, 18 h; Potency, µM (highest dose often 46.1 µM), for the others: top-dose activity change, negative = cytotoxicity, hits mostly cytotoxic; actives 0.76% (n = 410,000); AID 588856
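CellTiter-Glo luminescence gave cytotoxicity after 18 hours at 37 degrees C. The cells were HepG2 CAGA-GFP in 1% FBS DMEM, stimulated with 500 pg/mL TGF-beta after compound addition. %Activity was normalised to no-cell wells (complete cell-killing) and DMSO (no toxicity), and curves were fitted and classified.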
An asterisk follows results filed as active; i = inactive; ? = inconclusive; / = not tested or not shown; [ ] = remark or other dose. The call rests on the fitted dose curve; in most records, active means well fitted curve in the direction sought with a large enough effect; inconclusive means small, poorly fitted or top-dose-only effect, or another doubt; inactive means no such curve, though single readings can be large; an effect the other way counts as inactive or inconclusive. Potency means the concentration at half of the fitted maximal effect.

SMILES | HT1080NT lethal | HT1080 IDH1KD tx | S2 tox | TGFb SMAD3 inh | ATXN2 expr inh | HepG2 viability
S=C1SCN(CC2CC2)CN1CC1CC1 | ? | -10% | i | 11µM* | ? | -10%
COc1ccccc1N1CCN(C2=Nc3cccc4cccc2c34)CC1 | ? | 13µM* | ? | -14% | 29%[11.3 µM] | -20%
COc1ccccc1C1c2[nH]c3ccccc3c2C[C@H]2C(=O)N(C3CCN(Cc4ccccc4)CC3)CC(=O)N12 (stereo not given in full) | ? | ? | ? | 11µM* | -24% | -43%
CC(=O)O[C@H]1[C@H](O)[C@H](Oc2c(O)c(C)c3c4c2[C@@H](C)CC[C@@H]4[C@@H](C)C[C@H]3C=C(C)C)O[C@@H](C)[C@H]1O | ? | ? | ? | 11µM* | ? | -114%
O=C(NNC(=S)Nc1cccc(Cl)c1)c1ccccc1OC(F)F | ? | ? | i | 13µM* | ? | 4.5µM*
CCc1ccc(S(=O)(=O)/N=C2\C=C(NS(=O)(=O)c3ccccc3)C(=O)c3ccccc32)cc1 | -21% | -23% | ? | ? | -21% | -60%
CCOC(=O)CCCC(=O)N1CCN(/[N+]([O-])=N/Oc2ccc([N+](=O)[O-])cc2[N+](=O)[O-])CC1 | / | / | / | ? | / | -105%
CCCCCCCCCCCCCC(=O)OC(C)C | / | / | i | / | 15% | /
COc1cc(-c2csc(N3CCOCC3)n2)cc(OC)c1OC | 6% | 2% | i | 22% | 7% | 12%
CCCc1ccc(C(=O)NNc2ccccc2F)cc1 | ? | 6.5µM* | i | -6% | / | -9%
Cc1c(OC(C)C(=O)NCC(O)c2ccccc2)ccc2c3c(c(=O)oc12)CCCC3 (stereo not given) | -14% | -6% | i | -10% | -22% | 0.11µM*
CNC(=S)Nc1ccc(N2CCN(c3ccc(C(F)(F)F)cn3)CC2)nc1 | -6% | -3% | i | -22% | ? | -8%
C/C(=N\Nc1nc(C)c(C)s1)c1ccc([N+](=O)[O-])cc1 | 21µM* | 16µM* | / | 9% | 30µM* | -18%
CN(C)CCNc1nc2sc3c(c2c(=O)n1-c1ccccc1)CCCCC3 | ? | ? | i | -18% | -25% | 14µM*
CCCN1CNc2c(c(=O)[nH]c(=S)n2CCc2cccc(C)c2)C1 | 8% | 20% | / | / | / | /
COc1ccc2sc3cccc(NCCN(C)C)c3c(=O)c2c1 | 16µM* | 16µM* | i | ? | -8% | 3%
CS(=O)(=O)N1CCN(/[N+]([O-])=N/Oc2ccc([N+](=O)[O-])cc2[N+](=O)[O-])CC1 (tested in a mixture with another compound) | / | / | / | -2% | / | -9%
O=[N+]([O-])c1cncc([N+](=O)[O-])c1Nc1cccc(O)c1 | -22% | -16% | / | ? | 20µM* | -29%
CN(CC1CCCN(CCc2cccc(C(F)(F)F)c2)C1)C(=O)c1ccco1 (stereo not given) | -2% | -2% | i | -25% | -17% | -29%
COc1ccc2nc(C)cc(NCc3cccc(C(F)(F)F)c3)c2c1 | 23µM* | 16µM* | i | ? | ? | 22µM*
CCc1ccccc1NC(=O)CSc1ncc2c(n1)-c1ccccc1N(Cc1ccc(C)cc1)S2(=O)=O | / | / | i | -5% | 10% | -13%
COc1ccc(C(CCNCc2ccc(OC)c(OC)c2)c2ccc(F)cc2)cc1 (stereo not given) | 7% | 2% | i | 0% | -1% | -24%
CC(=O)Nc1ccc(S(=O)(=O)N2CCCc3ccccc32)cc1 | 8.9µM* | 7.1µM* | i | ? | -25% | -1%
CCOC(=O)Cc1[nH]nc2c1C(C1C=CCCC1)C(C#N)=C(N)O2 (stereo not given) | ? | 21µM* | i | ? | -8% | 20µM*
O=C(Cc1ccc(OCc2ccccc2)cc1)NO | / | / | / | 9% | / | -7%
SMILES | HT1080NT lethal | HT1080 IDH1KD tx | S2 tox | TGFb SMAD3 inh | ATXN2 expr inh | HepG2 viability
CN(C)CCNC(=O)c1coc(=O)c(Br)c1 | -2% | -4% | i | 0% | -5% | 3%
CCOc1cc(C(=O)Nc2ccc(S(=O)(=O)NC3=NCCCCC3)cc2)cc(Br)c1OC | ? | 21µM* | i | 3% | 4% | -17%
CCCCOc1ccc(CSC(=N)N)cc1Cl | 18µM* | 15µM* | ? | ? | 25µM* | -176%
CN(C(=O)CSc1cc(C(=O)c2nccn2C)c2ccccc2n1)c1ccccc1 | -26% | -28% | ? | 14µM* | -5% | -24%
O=C(C=Cc1ccccc1)c1cc(Br)ccc1O | -1% | 0% | i | -5% | -2% | -3%
COC(=O)C1CCN(Cc2ccc3c(c2)CN(C(=O)c2ccnn2C)CCO3)CC1 | / | / | i | / | / | /
CCOc1ccc(C(=O)NC(=S)Nc2cccc(S(=O)(=O)NC3=NCCC3)c2)cc1 | 0.46µM* | 1µM* | i | -27% | / | 9%
Cc1nc2c(OCc3ccc(C(F)(F)F)cc3)cccn2c1N(C)Cc1cccs1 | ? | 26µM* | 32µM* | ? | ? | -101%
CC(C)Oc1ccc(C(=O)NCC2Cc3cc(Cl)cc(-c4ncccn4)c3O2)cc1 (stereo not given) | / | / | i | / | / | /
COc1ccc(C(C(=O)NC2CCCCC2)N(C(=O)c2ccccn2)c2cccnc2)cc1 (stereo not given) | 17% | 5% | i | 5% | / | 5%
Cc1ccc(C(=O)Nc2ccc3nc(SCC(=O)N4CCCc5ccccc54)sc3c2)cc1 | / | / | / | 0% | / | 93%
CCN(CC)c1ccc(/C=C/c2ccncc2)cc1 | / | / | / | 88% | / | -38%
O=C(O)CSc1ncnc2scc(-c3ccccc3)c12 | 10% | 17% | i | -24% | -12% | -6%
COc1cc(C(=O)N2CC(=O)Nc3ccccc32)cc(OC)c1OC | ? | ? | i | -14% | / | 4%
CC(CCCN(C)C)C(Cc1ccccc1)c1ccccc1 (stereo not given) | ? | 16µM* | i | -11% | -27% | -49%
CCN(CC)S(=O)(=O)c1cc(C(=O)Nc2ccccc2[N+](=O)[O-])ccc1Cl | -24% | ? | i | 16µM* | 2% | -33%
CC(=O)c1cccc(NS(=O)(=O)c2ccc3[nH]c4c(c3c2)CCCCC4)c1 | / | / | ? | ? | ? | -90%
OCC1(Cc2cccc(C(F)(F)F)c2)CCN(Cc2cc3ccccc3o2)CC1 | 21µM* | 18µM* | i | ? | -22% | i
